# Inconclusive results are not listed. Calls of active or inactive are those of the source. The call rests on the fitted dose curve; in most records, active means well fitted curve in the direction sought with a large enough effect; inconclusive means small, poorly fitted or top-dose-only effect, or another doubt; inactive means no such curve, though single readings can be large; an effect the other way counts as inactive or inconclusive.
# Assay: qHTS of Nrf2 Activators: LOPAC Validation (AID 624149); further: potency means the concentration at half of the fitted maximal effect; on activation: 0% is about no effect
# Conditions: Nrf2/ARE reporter cell assay; series mostly up to 46.1 µM; activation: at the top concentration
# Procedure, shortened: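 Following overnight seeding in 5% FBS OPTI-MEM, AREc32_Fluc cells receive compounds for a 24 hr incubation at 37 deg C with 5% CO2. Steady-Glo is added, and after 30 min at RT luminescence is recorded.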
SMILES,activation,Potency
COc1cc2c(cc1O)CC[C@@H]1[C@@H]2CC[C@]2(C)[C@@H](O)CC[C@@H]12,0.13% (inactive),–
CC[C@H](C)C(=O)O[C@H]1CCC=C2C=C[C@H](C)[C@H](CC[C@@H]3C[C@@H](O)CC(=O)O3)[C@H]21,-1.07% (inactive),–
CNCCC(Oc1ccccc1C)c1ccccc1 (configuration not stated),-1.7% (inactive),–
O=C(O)c1cc2cc(Cc3cccnc3)ccc2o1,-1.37% (inactive),–
Oc1ccc(O)cc1,–,18.4 µM (active)
CCCC1O[C@@H]2C[C@H]3[C@@H]4CCC5=CC(=O)C=C[C@]5(C)[C@H]4[C@@H](O)C[C@]3(C)[C@]2(C(=O)CO)O1 (some centres not stated),-0.959% (inactive),–
CC(=O)O[C@H]1C[C@@H]2CC[C@@H]3[C@H](CC[C@@]4(C)[C@H]3C[C@H]([N+]3(C)CCCCC3)[C@@H]4OC(C)=O)[C@@]2(C)C[C@@H]1[N+]1(C)CCCCC1,0.683% (inactive),–
CC(C)COC(=O)OCN1C(=O)CN(CCN2CC(=O)N(COC(=O)OCC(C)C)C(=O)C2)CC1=O,-1.99% (inactive),–
COc1cc(NS(C)(=O)=O)ccc1Nc1c2ccccc2nc2ccccc12,14.1% (inactive),–
C[C@@H]1C(=O)NC2=Nc3cccc(Cl)c3CN21,7.23% (inactive),–
C[N+]1(CCCCC[N+]2(C)CCCC2)CCCC1,7.52% (inactive),–
Nc1cc(Cl)c(NC2=NCCN2)c(Cl)c1,-1.43% (inactive),–
N[C@@H](Cc1cnc[nH]1)C(=O)O,-1.9% (inactive),–
CC(C)C[C@H]1C(=O)N2CCC[C@H]2[C@]2(O)O[C@](NC(=O)[C@@H]3C=C4c5cccc6[nH]c(Br)c(c56)C[C@H]4N(C)C3)(C(C)C)C(=O)N12,3.04% (inactive),–
CCCn1c(=O)[nH]c(=O)c2[nH]cnc21,-1.79% (inactive),–
CC(CCc1ccccc1)NCC(O)c1ccc(O)c(C(N)=O)c1 (configuration not stated),0.953% (inactive),–
CC1(C)CCC(NC(=O)[C@@H](N)CCC(=O)O)CC1,-2.62% (inactive),–
CCC(NC(C)C)C(O)c1ccc(O)c(O)c1 (configuration not stated),4.15% (inactive),–
CN1C2CCC1CC(OC(=O)c1c[nH]c3ccccc13)C2 (configuration not stated),-1.45% (inactive),–
C1CCc2nnnn2CC1,-1.19% (inactive),–
CNCCC=C1c2ccccc2CCc2ccccc21,12.8% (inactive),–
N[C@H](CO)C(=O)O,-1.34% (inactive),–
O=C1CCC(c2ccc(-n3ccnc3)cc2)=NN1,-0.756% (inactive),–
COC(=O)[C@H]1[C@H]2C[C@H]3c4[nH]c5ccccc5c4CCN3C[C@H]2CC[C@@H]1O,-2.04% (inactive),–
C[C@]12CC[C@@H]3c4ccc(O)cc4CC[C@H]3[C@@H]1CC[C@@H]2O,-2.42% (inactive),–

# Assay: HTS Assay for Allosteric Antagonists of the Human D2 Dopamine Receptor: Hit Validation in HTRF (AID 624455);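 further: stable D1 dopamine receptor cell line scored for blocking the D1 response; on the % scale 0 is the no-effect control and ±100 the full control effect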
# Conditions: Cells stably expressing D1 dopamine receptor, inhibition mode; series mostly up to 46.1 µM; activity, negative = inhibition: at the top concentration
# Procedure, shortened: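 Validation of hits used D1 receptor stably expressed in cells with HTRF detection of response inhibition; origin screen measured calcium flux following EC80 dopamine in a force-coupled, inducible Hek293 Trex D2 cell line.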
row,SMILES,"activity, negative = inhibition"
1,COc1cc2c(cc1O)CC[C@@H]1[C@@H]2CC[C@]2(C)[C@@H](O)CC[C@@H]12,2.84% (inactive)
2,CC[C@H](C)C(=O)O[C@H]1CCC=C2C=C[C@H](C)[C@H](CC[C@@H]3C[C@@H](O)CC(=O)O3)[C@H]21,-0.401% (inactive)
3,O=C(O)c1cc2cc(Cc3cccnc3)ccc2o1,-3.51% (inactive)
4,Oc1ccc(O)cc1,1.71% (inactive)
5,CCCC1O[C@@H]2C[C@H]3[C@@H]4CCC5=CC(=O)C=C[C@]5(C)[C@H]4[C@@H](O)C[C@]3(C)[C@]2(C(=O)CO)O1 (some centres not stated),-0.13% (inactive)
6,CC(=O)O[C@H]1C[C@@H]2CC[C@@H]3[C@H](CC[C@@]4(C)[C@H]3C[C@H]([N+]3(C)CCCCC3)[C@@H]4OC(C)=O)[C@@]2(C)C[C@@H]1[N+]1(C)CCCCC1,2.15% (inactive)
7,CC(C)COC(=O)OCN1C(=O)CN(CCN2CC(=O)N(COC(=O)OCC(C)C)C(=O)C2)CC1=O,0.224% (inactive)
8,COc1cc(NS(C)(=O)=O)ccc1Nc1c2ccccc2nc2ccccc12,4.78% (inactive)
9,C[C@@H]1C(=O)NC2=Nc3cccc(Cl)c3CN21,1.78% (inactive)
10,C[N+]1(CCCCC[N+]2(C)CCCC2)CCCC1,2.04% (inactive)
11,Nc1cc(Cl)c(NC2=NCCN2)c(Cl)c1,-7.14% (inactive)
12,N[C@@H](Cc1cnc[nH]1)C(=O)O,-1.24% (inactive)
13,CCCn1c(=O)[nH]c(=O)c2[nH]cnc21,2.74% (inactive)
14,CC(CCc1ccccc1)NCC(O)c1ccc(O)c(C(N)=O)c1 (configuration not stated),-0.884% (inactive)
15,CC1(C)CCC(NC(=O)[C@@H](N)CCC(=O)O)CC1,-2.78% (inactive)
16,CCC(NC(C)C)C(O)c1ccc(O)c(O)c1 (configuration not stated),3.46% (inactive)
17,CN1C2CCC1CC(OC(=O)c1c[nH]c3ccccc13)C2 (configuration not stated),4.2% (inactive)
18,CNCCC=C1c2ccccc2CCc2ccccc21,15.8% (inactive)
19,N[C@H](CO)C(=O)O,-1.67% (inactive)
20,O=C1CCC(c2ccc(-n3ccnc3)cc2)=NN1,1.49% (inactive)
21,COC(=O)[C@H]1[C@H]2C[C@H]3c4[nH]c5ccccc5c4CCN3C[C@H]2CC[C@@H]1O,3.46% (inactive)
22,C[C@]12CC[C@@H]3c4ccc(O)cc4CC[C@H]3[C@@H]1CC[C@@H]2O,-1.47% (inactive)

# Reference: PubChem BioAssay (NCATS)
